Assay outcomes deposited in PubChem by The Scripps Research Institute Molecular Screening Center.
PKA-R1A activ = activators of PKA-R1A holoenzyme, primary screen, biochemical, fluorescence polarization, Cy5-IP20, bovine R1A, mouse PKAc | activation, % at 11.4 µM | PKA-R1A dissociation; scaled: DMSO 0%, 113 µM cGMP 100% | cAMP-dependent protein kinase type I-alpha regulatory subunit (Bos taurus) + … | 0.083% of 340,000 active;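 active means percent activation above the mean of all tested compounds plus 3 SD, cut at about 19% in these data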;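 further: higher means more PKAc released from R1A so a rise in polarization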
PKA-R2B activ = activators of PKA-R2B holoenzyme, primary screen, biochemical, fluorescence polarization, Cy5-IP20, human; cAMP-dependent protein kinase catalytic subunit beta (Homo sapiens) + cAMP-dependent …; PKA-R2B holoenzyme dissociation; R2B truncated from residue 108, S112A mutant; 0% DMSO only, 100% 113 µM cGMP; activation, % at 11.4 µM; 0.079% of 340,000 active; AID 504700, 2011;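 active means activation above a cutoff set at the mean over all compounds plus 3 SD, cut at about 18% in these data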;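 further: higher means more holoenzyme dissociation and a rise in polarization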
Target sequence (P31323 whole entry, looked up, other chains not shown, the tested form may be a part): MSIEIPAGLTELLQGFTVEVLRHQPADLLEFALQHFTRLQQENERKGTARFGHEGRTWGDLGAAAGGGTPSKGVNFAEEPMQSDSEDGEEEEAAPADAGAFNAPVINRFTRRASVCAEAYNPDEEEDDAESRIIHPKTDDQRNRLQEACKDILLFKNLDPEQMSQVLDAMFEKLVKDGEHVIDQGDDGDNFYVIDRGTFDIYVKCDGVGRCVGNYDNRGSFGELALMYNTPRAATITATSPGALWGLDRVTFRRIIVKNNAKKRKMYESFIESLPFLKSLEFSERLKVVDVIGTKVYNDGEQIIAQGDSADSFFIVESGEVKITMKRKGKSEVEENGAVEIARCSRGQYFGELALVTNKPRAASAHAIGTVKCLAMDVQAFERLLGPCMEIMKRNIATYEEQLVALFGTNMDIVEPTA
MsrA inhibitor = bovine MsrA enzyme inhibitors, primary screen, biochemical, absorbance, HTS. inhibition, % at 15.5 µM. AID 651718, 2012. Methionine sulfoxide reductase A (Bos taurus). 0.75% of 360,000 active. purified bovine MsrA, absorbance read-out;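 further: 0% = vehicle wells with enzyme and 100% = reference inhibitor wells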
bovine MsrA act = bovine MsrA enzyme activators, primary screen, biochemical, absorbance, HTS; Methionine sulfoxide reductase A (Bos taurus); purified bovine MsrA, absorbance read-out; activation, % at 10.6 µM; 0.3% of 360,000 active; AID 602163, 2012; in the data active means activation above about 7.5%;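 further: 0% = vehicle and 100% = reference activator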
MsrA conf = bovine MsrA inhibitors, retest, confirmation, biochemical, absorbance, HTS; shares compounds with MsrA inhibitor; purified bovine MsrA, absorbance read-out; inhibition, % at 15.5 µM; 41% of 2,300 active;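 further: coupled to thioredoxin reductase with NADPH and selenocystamine and DMSO as substrate; 0% = vehicle only and 100% = full effect of reference inhibitor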
Numbers without * were called inactive; · = no result shown. Compounds with a hit are over-represented: about 1.1% of the library has one in this group of screens. Unless noted, no stated cut-off is given here; in the data, active means inhibition above about 4.5%; inactive means the rest.

SMILES | PKA-R1A activ | PKA-R2B activ | MsrA inhibitor | bovine MsrA act | MsrA conf
Cn1c(O)c(C=NCCCCCCCCCCC(=O)O)c(=O)n(C)c1=O | -5.3 | 1.5 | 0.1 | -9.7 | ·
Cc1ccccc1-n1c(O)c(C=Nc2ccc3c(c2)OCO3)c(=O)[nH]c1=O | 3.1 | 11.7 | 4.7* | -4.4 | 3.2
CC(C)n1c(=O)c(C=Nc2ccc(F)cc2)c(O)n(Cc2ccco2)c1=O | 2.9 | -14.0 | 5.7* | -2.0 | 2.3
Cc1cc(N(CCCl)CCCl)ccc1C=NNC(=O)c1cccnc1 | 0.8 | 2.5 | 5.3* | -13.0 | 3.9
NS(=O)(=O)c1nc[nH]c1[N+](=O)[O-] | 1.6 | 0.9 | 2.8 | -6.8 | ·
N/C(=N\[N+](=O)[O-])N/N=C/c1ccc(O)cc1 | -6.9 | 9.2 | 5.3* | -7.1 | 4.3
CCN(CC)c1ccc(N=Cc2c(O)n(-c3ccccc3C)c(=O)[nH]c2=O)cc1 | -16.6 | -14.3 | -0.1 | 0.0 | ·
N/C(=N\N=C\c1ccc(O)cc1O)N[N+](=O)[O-] | 8.6 | -4.1 | 4.2 | -5.7 | ·
Cc1ccc(N2Cc3ccccc3-n3nncc3C2)cc1 | · | · | -1.6 | · | ·
COc1ccc(Cn2c(O)c(/C=N/NC(=O)c3ccccc3O)c(=O)[nH]c2=O)cc1 | -3.5 | -10.2 | 6.2* | -3.5 | 5.4*
Cc1ccccc1-c1ccc2n1Cc1cnnn1-c1ccccc1-2 | 11.1 | -1.3 | 5.5* | -4.3 | 0.3
CCOC(=O)c1cc(C(O)(C(=O)OC)C(F)(F)F)c(/N=C/N(C)C)o1 (stereo not drawn) | -7.8 | -6.0 | 6.8* | -13.7 | 3.1
CCOc1cc(C=C2C(=O)NC(=S)NC2=O)ccc1O | 5.0 | -8.5 | 4.8* | -5.7 | 2.3
O=C(N/N=C/c1c(O)n(CCc2ccccc2)c(=O)[nH]c1=O)c1ccccc1O | 1.2 | 12.7 | 4.9* | -5.6 | 3.6
O=C(N/N=C/c1c(O)n(CCc2ccc(F)cc2)c(=O)[nH]c1=O)c1ccccc1 | · | · | 0.2 | 3.5 | ·
O=C1NC(=O)C2(Cc3c(nc4ccccn4c3=O)N3CCCCCC32)C(=O)N1Cc1ccccc1 (stereo not drawn) | 7.8 | -9.2 | 1.1 | -3.6 | ·
O=C(NN=Cc1ccc(N(CCCl)CCCl)cc1Cl)c1cccnc1 | 6.3 | 4.4 | 1.6 | -3.2 | ·
COc1cc(/C=C/[N+](=O)[O-])ccc1O | 1.1 | -6.1 | 5.5* | -8.1 | 4.7*
COc1ccc(C=C2C(=O)NC(=S)NC2=O)cc1OC | -10.8 | -1.7 | 0.4 | -2.5 | ·
CC(C)(C)c1cc([N+](=O)[O-])cc(C(C)(C)C)c1O | · | · | 22.0* | · | 17.6*
Cc1c(N=Cc2c(O)n(Cc3ccc(F)cc3)c(=O)[nH]c2=O)c(=O)n(-c2ccccc2)n1C | -2.3 | -2.4 | 4.9* | -2.4 | 3.0
COC(=O)C1=C(c2ccc(F)cc2OCc2ccccc2)C[C@@H]2CC[C@H]1N2C(=O)NCc1ccccc1Cl | -6.0 | -0.4 | 0.3 | -11.1 | ·
